# Hits are enriched below; roughly 5.3% of the tested compounds scored in any of these assays.
# IMPase cell inh: IMPase inhibition in cells; 120,000 tested, under 10 active; CHO-M1 cells, IP1 accumulation, HTRF TR-FRET ratio; inhibition (IP1 accumulation), % at 46.1 µM; AID 901; active means well fitted curve in the direction sought with a large enough effect in the signal ratio, not every such curve was filed as active; inconclusive means small, poorly fitted or top-dose-only effect, or a change in a side signal; inactive means no such curve, though single readings can be large or run the other way; the % refers to the signal ratio;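 further: cells stimulated with carbachol in lithium chloride buffer; plate controls were DMSO basal wells for no effect and reference inhibitor wells for full effect; higher means more IMPase inhibition seen as more IP1 and lower FRET ratio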
# Target sequence (P97697 whole entry, looked up): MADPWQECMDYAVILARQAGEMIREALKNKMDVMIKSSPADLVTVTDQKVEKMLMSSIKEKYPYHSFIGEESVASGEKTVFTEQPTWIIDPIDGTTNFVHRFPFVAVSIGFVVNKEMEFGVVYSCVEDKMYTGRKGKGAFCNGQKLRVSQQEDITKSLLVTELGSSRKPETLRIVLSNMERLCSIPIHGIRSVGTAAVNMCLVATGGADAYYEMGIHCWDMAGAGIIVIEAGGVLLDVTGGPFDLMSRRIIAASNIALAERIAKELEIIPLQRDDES
#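 CHO-M1 cells (CHO stably expressing M1 receptor), compound up to 46 uM final, stimulated with carbachol (50 uM as added) in buffer with 50mM LiCl, pH 7.4, 30 min at 37C. Cytosolic IP1 read by TR-FRET; AC50 from Hill fits.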
# PNC inhibitor: inhibitors of perinucleolar compartment assembly. PC3M PTB-GFP, PNC prevalence imaging, 16 h; hits give low values. activity change (PNC), negative = inhibition, % at 10 µM. hit rate 3.1% among 140,000. AID 2417;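 active means readout at or below -70, meaning at least 70% loss of cells showing the perinucleolar compartment, a nuclear body marking cancer cells; inconclusive means readout between -30 and a set limit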;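 further: plate controls were DMSO wells for no effect and camptothecin positive control wells for full effect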
#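 Compounds are pinned in duplicate onto adhered PC3M cells stably expressing GFP-tagged PTB and incubated 16 h at 37 C. Cells are then fixed, nuclei stained with Hoechst, and PNC-positive cells counted.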
# HPGD block: HPGD (human) dehydrogenase inhibition. P15428. purified HPGD, NADH fluorescence kinetic, PGE2 substrate. Potency, µM, without a hit: top-dose activity change, negative = inhibition, actives largely listed as inhibitors. hit rate 4.3% among 150,000. AID 894; active means well fitted inhibition curve with a large enough effect, not every such curve was filed as active; inconclusive means small, poorly fitted or top-dose-only effect, or another doubt; inactive means no such curve, though single readings can be large or run the other way; further: potency means the concentration at half of the fitted maximal effect
# Target sequence (P15428 whole entry, looked up): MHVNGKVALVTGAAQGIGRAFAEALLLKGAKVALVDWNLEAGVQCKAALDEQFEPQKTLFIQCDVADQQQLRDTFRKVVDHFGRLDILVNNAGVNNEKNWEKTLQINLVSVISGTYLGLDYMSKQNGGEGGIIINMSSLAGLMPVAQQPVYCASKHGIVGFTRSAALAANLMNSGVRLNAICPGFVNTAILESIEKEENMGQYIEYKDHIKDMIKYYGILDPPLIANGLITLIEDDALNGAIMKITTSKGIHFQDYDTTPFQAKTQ
#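 20 nM HPGD preincubated 15 min at room temperature with compound in 50 mM Tris-HCl pH 8, 0.01% Tween 20. Started with 1 mM NAD+ and 30 uM prostaglandin E2; NADH fluorescence (360/450 nm) read 5 times over 30-s intervals, last minus first.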
# ALOX15B inhib: 15-hLO-2 (ALOX15B) enzyme inhibition | O15296 | purified 15hLO-2, xylenol orange hydroperoxide absorbance | Potency, µM (series often up to 57.1 µM), for the others: top-dose activity change, negative = inhibition, usual class: inhibitors | hit rate 0.56% among 110,000 | AID 881; further: potency means the concentration at half of the fitted maximal effect; nearly all actives have a fitted effect of over 60% in size
#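 Purified human 15hLO-2 (50 nM) preincubated 15 min with compound, then 45 uM arachidonic acid for 90 min at RT in 25 mM Hepes pH 7.5, 0.01% Triton X-100. Hydroperoxide detected by Fe-xylenol orange; 573/405 nm absorbance ratio.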
# IMPase Li cell: cell-permeable IMPase inhibitors with lithium potentiation; CHO-M1 cells, IP1 TR-FRET (IP-One), carbachol + lithium; Potency, µM (top dose mostly 59.4 µM), inactives show at the highest dose activity, negative = IMPase inhibition, actives largely listed as inhibitors; hit rate 0.35% among 210,000; AID 1457;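 further: IP1 builds up when IMPase is blocked and the TR-FRET signal falls; potency means the concentration at half of the fitted maximal effect; plate controls were basal vehicle for no effect and high inhibitor control for full effect; nearly all actives have a fitted effect of over 50% in size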
#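 IP1 accumulation measured by competitive TR-FRET in lysed CHO-M1 cells after 30 min compound exposure at 37C, with a small lithium addition to potentiate weak responses. Hill-equation AC50 from ratio and donor-channel data.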
# 12-hLO inh: 12-hLO (ALOX12) enzyme inhibition | hit rate 0.12% among 150,000 | purified 12-hLO, xylenol orange hydroperoxide absorbance | P18054 | Potency, µM (series often up to 57.1 µM), for inactives: at the top dose activity change, negative = inhibition, hits mostly inhibitors | AID 1452; further: potency means the concentration at half of the fitted maximal effect; nearly all actives have a fitted effect of over 55% in size
#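 Hydroperoxide formation by human 12-lipoxygenase from 40 uM arachidonic acid was followed colorimetrically via ferric-xylenol orange complex, using the 573/405 nm absorbance ratio. Enzyme concentration was 150 nM, with 30 min reaction at room temperature.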
# Numbers without * were called inactive; u = inconclusive; x = not tested or not shown; ! = a repeat was not active; [ ] = dose if it differs, or a comment. Unless noted, the call rests on the fitted dose curve; in most records, active means well fitted curve in the direction sought with a large enough effect; inconclusive means small, poorly fitted or top-dose-only effect, or another doubt; inactive means no such curve, though single readings can be large; an effect the other way counts as inactive or inconclusive. Unless noted, on the % scale 0 is the no-effect control and ±100 the full control effect.
SMILES,IMPase cell inh,PNC inhibitor,HPGD block,ALOX15B inhib,IMPase Li cell,12-hLO inh
CCc1ccc(/C=C(/C#N)C(N)=S)cc1,x,42,32µM*,x,-13%,-25%
COc1ccccc1C1=NCc2nnc(C)n2-c2ccc(Cl)cc21,x,9,28µM*,x,9%,2%
CCOP(=S)(OCC)N1CCOCCOCCN(P(=S)(OCC)OCC)CCOCCOCC1,x,x,x,x,18%,x
CCC(=NCc1ccco1)c1c(O)[nH]c(=O)[nH]c1=O,-1,36,-1%,-1%,19%[38.3 µM],-3%
CC[C@@]1(O)C(=O)OCc2c1cc1n(c2=O)Cc2cc3cc(O)ccc3nc2-1,x,x,-23%,-30%,10µM*,-15%
CC1(C)CN=C(Nc2ccc(F)c(F)c2)S1,1,6,25µM*,34%,-1%[38.3 µM],0%
CC(=O)c1ccc(OC(=O)N(C)c2ccccc2)cc1,x,x,x,x,-5%,x
CO[C@@H]1CC=C2CCN3CCC4=C(CC(=O)OC4)[C@]23C1,-1,x,x,-5%,x,-5%
Cn1c(=O)cc(OCCCC(=O)N2CCC3(CC2)OCCO3)c2ccccc21,u,u,-27%,4%,-22%[38.3 µM],-3%
O=C(Cc1ccccc1)N1CCN(Cc2ccccn2)CC1,-11,-84*,-6%,x,-4%,-5%
CCCCN1C(=O)/C(=C/C=C/c2ccco2)C(=O)NC1=S,-6,-88*,10µM*,x,1%,u
CCn1cnc2c(Nc3cccc(Cl)c3)nc(N[C@@H]3CCCC[C@H]3N)nc21,6,x,x,45%,x,-12%
O=P(Nc1cccnc1)(Oc1ccccc1)Oc1ccccc1,x,u,-11%,x,14%,-2%
COc1ccc(C(C)=O)cc1CC(C(=O)c1ccc(F)cc1)N(C)C (configuration not stated),-4,-93*,-19%,x,-9%,-6%
Cc1cc2c(C(C)C)c(O)c(O)c(C=O)c2c(O)c1-c1c(C)cc2c(C(C)C)c(O)c(O)c(C=O)c2c1O,-2,u,8.9µM*!,3.5µM*,10%,u
COc1cccc(-c2cc(C(F)(F)F)n3nc(C(=O)N4CCC5(CC4)OCCO5)cc3n2)c1,-1,-19,11µM*,-8%,3%[38.3 µM],-6%
O=C(Cl)OCc1ccccc1,x,x,-7%,-4%,-10%,-4%
NC(N)=Nc1ccc2[nH]c3c(c2c1)C[C@]1(O)[C@@H]2Cc4ccc(O)c5c4[C@]1(CCN2CC1CC1)[C@H]3O5,20,x,x,u,x,u
Cc1nn(-c2ccccc2)c2c1C(c1ccc3c(c1)OCO3)SCC(=O)N2 (configuration not stated),-8,18,8.9µM*,2%,8%[38.3 µM],-4%
Cc1ccc(N2C(=O)NC(=O)/C(=C/C=C/c3ccco3)C2=O)cc1,-6,u,7.1µM*,x,15%,-12%
NS(=O)(=O)c1ccc(-c2ccc([As](=O)(O)O)cc2)cc1,x,x,-11%,2%[11.4 µM],-1%,-3%[11.4 µM]
C=CCc1cc(C=C2C(=O)N(C)C(=O)N(C)C2=O)cc(OCC)c1OCc1ccccc1,x,-114*,14µM*,x,-6%,-5%
CC1CCCN(C(=O)c2ccc(N3CC4CC(C3)c3cccc(=O)n3C4)c([N+](=O)[O-])c2)C1 (configuration not stated),x,-116*,18µM*,x,-1%,-2%
C=CCN1C[C@H](C)N([C@H](c2ccc(C(=O)N(CC)CC)cc2)c2cccc(O)c2)C[C@H]1C,7,x,11µM*,22%,14%,-2%
O=C(OCCCCN1C(=O)c2ccccc2C1=O)c1ccc(Br)o1,3,1,16µM*,-9%,22%[38.3 µM],-7%
SMILES,IMPase cell inh,PNC inhibitor,HPGD block,ALOX15B inhib,IMPase Li cell,12-hLO inh
COc1cc2ccccc2c2cc([N+](=O)[O-])oc12,x,x,-9%,-4%[11.4 µM],4%,2%[11.4 µM]
O=[N+]([O-])c1ccc(Sc2nc3ccccc3o2)c([N+](=O)[O-])c1,11,32,32µM*,-3%,53%[38.3 µM],3%
C=C(C)[C@H]1Cc2c(ccc3c2O[C@H]2COc4cc(OC)c(OC)cc4[C@@H]2C3=O)O1,13,x,x,-5%,x,-6%
COc1ccc(C(C)=O)cc1CC(C(=O)c1ccc(C)c(C)c1)N(C)C (configuration not stated),3,17,5%,x,5%,-1%
N[C@H](Cn1ccc(=O)[nH]c1=O)C(=O)O,-1,x,x,3%,x,-6%
CC1CN=C(Nc2ccccc2)S1 (configuration not stated),6,-8,8.9µM*,26%,-12%,3%
O=C1NC(=S)N(c2ccccc2F)C(=O)/C1=C\c1cccs1,x,18,7.9µM*,x,-2%,-21%
Cc1nnc2n1-c1ccc(Cl)cc1C(c1ccccc1)=NC2,x,x,16µM*,-3%[0.0915 µM],5%,2%[0.00818 µM]
COC(=O)[C@H](N)CCCN=C(N)N[N+](=O)[O-],6,x,x,11%,x,-1%
CCCCC/C=C\C/C=C\C/C=C\C/C=C\CCCC(=O)N[C@H](C)CO,x,x,-1%,0%[0.0915 µM],-13%,1%[0.00818 µM]
CC(C)c1cc2c(c(O)c1O)[C@]1(C(=O)O)CCCC(C)(C)C1CC2 (some centres not stated),x,x,3.2µM*,u,29%,0%
N#C/C(=C\c1cccc(O)c1)C(=O)O,x,x,-30%,21%,2%,6%
N[C@@H](Cc1c[nH]c2cc([N+](=O)[O-])ccc12)C(=O)O,x,x,-8%,-8%[11.4 µM],-3%,-3%[11.4 µM]
Cc1cc[c]([Sb]2[O][C@H]([C@H](O)[C@H](O)C(=O)O)[C@@H](CO)[O]2)cc1,x,x,x,-14%[11.4 µM],x,-4%[11.4 µM]
CC(C)C1C(=O)N2CCC[C@H]2[C@]2(O)O[C@](NC(=O)[C@@H]3C=C4c5cccc6[nH]cc(c56)C[C@H]4N(C)C3)(C(C)C)C(=O)N12 (some centres not stated),x,x,x,x,6%,x
O=P1(Nc2cccnc2)COc2ccccc2OC1,-6,-7,7.1µM*,-7%,5%[38.3 µM],7%
Cc1c2ccncc2c(C)c2c1[nH]c1ccccc12,-2,-115*,-16%,23%,12%,u
Cc1cc(CN(C)C)c(OC(=O)N(C)C)cc1C,7,-122*,x,0%,x,2%
C[N+](C)(C)CC#CCN1CCCC1=O,-10,x,-20%,-7%,11%,u
COc1ccc(OC)c(-n2c(O)c(C=Nc3c(C)n(C)n(-c4ccccc4)c3=O)c(=O)[nH]c2=O)c1,x,-24,-6%,x,5%,4%
O=C(Cn1cc(C(=O)c2ccccc2F)c2ccccc21)NCc1ccco1,6,10,-22%,-2%,8.9µM*,2%
CC(=O)c1ccc(-c2ccccc2)cc1,x,-88*,-14%,x,-1%,1%
N#CC(C#N)=NNc1ccc(OC(F)(F)F)cc1,x,x,-27%,16µM*,-2%,-5%
O=C(O)CCCC[C@H]1SC[C@H]2NC(=O)N[C@@H]21,-1[20.6 µM],x,-16%,5%[25.6 µM],6%,4%[25.6 µM]

# Source: PubChem
